In PubChem BioAssay:
Where “and” joins values, the source holds several entries; their conditions need not be identical. Identical values can stand only once. Some structures have more than one record in an assay (separate samples or runs), and their calls can disagree. Calls of active or inactive are those of the source.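 The calls were made as follows, unless noted: active = inhibition at or above 50% relative to wild type and mutant plate controls; inactive = inhibition below 50%.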

Tests used:
[1] = inhibitors of TNFa-induced NFkB p65 translocation, primary screen, imaging, HUVEC, MLSMR starter and 10KST1 sets (AID 438;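 active = inhibition above 20% together with a positive visual image hit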;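 also: compound added about 3h40 before a 20 min TNFalpha stimulation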;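 as to inhibition: signal is the nuclear over cytoplasmic p65 intensity ratio per well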); conditions: HUVEC TNFa-induced p65 nuclear translocation; cell count: measured here: nuclei count (cytotoxicity indicator), at 2.08 µM; inhibition: at 2 µM, stronger effect = higher value, 0% TNFa-plus-vehicle, 100% no-TNFa wells
[2] = inhibitors of mutant huntingtin aggregation, primary screen, imaging, exon1htt(103Q)mCFP cells, high-content imaging (AID 483;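 active = visual image review flags a hit and inhibition of aggregation exceeds 20%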;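 also: compound exposure lasted 3 days before fixation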;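 as to nuclei count: percent of the per-plate median nuclei count of sample wells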); conditions: exon1htt(103Q)mCFP cell line, aggregate imaging, at 2 µM; inhibition of aggregation: stronger effect = higher value; nuclei count: measured here: cell count, toxicity
[3] = inhibitors of E-selectin induction by TNFa, primary screen, imaging, HUVEC, immunofluorescence, MLSMR starter and 10KST1 sets (AID 487;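 active = visually confirmed hit in the image check and inhibition above 20%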;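 as to inhibition: signal is fraction of cell area covered by stained E-selectin grains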;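 as to nuclei count: 100% = median nuclei count of all wells on the same plate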); conditions: HUVEC TNFalpha-induced E-selectin immunofluorescence imaging, at 2 µM; inhibition: stronger effect = higher value; nuclei count: measured here: cell number, toxicity
[4] = DUSP6 inhibitors restoring Erk phosphorylation by chemical complementation, primary imaging in DUSP6-transfected HeLa (AID 609;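 active = compounds giving at least 50% inhibition in the cell-based MKP-3 phosphatase rescue imaging test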;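 as to inhibition: phospho-Erk level distribution per well compared with pooled transfected vehicle control wells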); conditions: HeLa MKP-3 transfected, phospho-Erk imaging KS statistic, at 10 µM, cells stimulated with TPA for 15 min
[5] = molecular target: Dual specificity protein phosphatase 6 (Homo sapiens) (UniProt Q16828); assay: as above; conditions: HeLa MKP-3 transfected, phospho-Erk imaging KS statistic; at 10 µM; stronger effect = higher value; cells stimulated with TPA for 15 min
[6] = molecular target: Voltage-gated potassium channel subunit beta-2 (Rattus norvegicus) (UniProt P62483); assay: KvBeta enzyme negative modulators, primary screen, biochemical, NADPH fluorescence (AID 622;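 active = fluorescence slope higher than the sample average by over 3 SD, cut at about -0.22 in these data, passing the limit was not always enough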;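 also: slope of raw intensity against log time taken from 70 to 1610 s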); conditions: recombinant KvBeta, 4-cyanobenzaldehyde reduction, at 10 µM, stronger effect = higher value
[7] = molecular target: Voltage-gated potassium channel subunit beta-2 (Rattus norvegicus) (UniProt P62483); assay: KvBeta positive modulators, primary screen, biochemical, NADPH fluorescence (AID 623;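 active = NADPH fluorescence slope more negative than the mean of all samples by about 3 SD, 99.7% confidence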;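 also: fluorescence intensity change per second fitted from 20 to 320 s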); conditions: Recombinant KvBeta, NADPH fluorescence decrease slope, 10 min; at 10 µM; stronger effect = lower value
[8] = molecular target: Alpha-2C adrenergic receptor (Homo sapiens) (UniProt P18825); assay: modulators of alpha2C/GIRK thallium flux, primary screen, cell-based, HEK293 alpha2C/GIRK1/2 (AID 624;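 active = fluorescence slope after compound addition differing from the mean of all screened samples at 99.7% confidence, in either direction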;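 also: slope of fluorescence ratio to pre-addition baseline per second over 15 to 24 s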); conditions: thallium flux BTC fluorescence, at 10 µM, actives lie on both sides
[9] = inhibitors of larval lipid processing in zebrafish, primary screen, whole organism, PED6 fluorescence, gall bladder and intestine (AID 686;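 active = a full or partial loss of lipid-probe fluorescence in the fish gall bladder, intestine or both, judged by eye; inactive = no fluorescence loss, or compound toxic to the fish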;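 also: larvae 5 to 7 days old with five fish per well; signal comes from phospholipase A2 cleavage of quenched PED6 carried via bile; overnight exposure to compound and PED6 before scoring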); conditions: Zebrafish larvae PED6 lipid processing, fluorescence scoring; screened at 20 µM (by protocol)
[10] = inhibitors of Chlamydomonas gravitaxis, primary screen, whole organism, Chlamydomonas reinhardtii, WT vs cilia-less mutant, absorbance, 96-well (AID 463189); conditions: OD600 absorbance, 2 days, at 10 µM, stronger effect = higher value;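 also: 0% = wild type cc124 cells in DMSO and 100% = ciliumless bld1 mutant cells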
[11] = inhibitors of Sendai virus-induced IRF3 signaling, primary screen, TLR/RLR signaling modifier project, cell-based, Sendai virus stimulus, luciferase, 10K MLSCN set (AID 602276;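 active = inhibition at or above 50% at 10 µM; inactive = inhibition below 50%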;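 also: firefly luciferase from ISG56 promoter only with Renilla not read in this screen; 0% = Sendai virus plus DMSO and 100% = medium plus DMSO without virus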); conditions: HEK293 RL24 IRF3 luciferase reporter, at 10 µM, stronger effect = higher value
[12] = inhibitors of poly I:C-induced TLR3 signaling, primary screen, cell-based, poly I:C stimulus, luciferase, 10K MLSCN set (AID 602277;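 active = inhibition of the reporter signal at or above 50%; inactive = inhibition below 50%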); conditions: HEK293-TLR3 RL24 IRF3 luciferase reporter, at 10 µM, stronger effect = higher value
[13] = measured here: cell density z-score
[14] = measured here: nuclear c-Myc green intensity z-score
[15] = measured here: nuclear pErk red intensity z-score, stronger effect = higher value

Alpha-2C adrenergic receptor (Homo sapiens), sequence (P18825 whole entry, looked up): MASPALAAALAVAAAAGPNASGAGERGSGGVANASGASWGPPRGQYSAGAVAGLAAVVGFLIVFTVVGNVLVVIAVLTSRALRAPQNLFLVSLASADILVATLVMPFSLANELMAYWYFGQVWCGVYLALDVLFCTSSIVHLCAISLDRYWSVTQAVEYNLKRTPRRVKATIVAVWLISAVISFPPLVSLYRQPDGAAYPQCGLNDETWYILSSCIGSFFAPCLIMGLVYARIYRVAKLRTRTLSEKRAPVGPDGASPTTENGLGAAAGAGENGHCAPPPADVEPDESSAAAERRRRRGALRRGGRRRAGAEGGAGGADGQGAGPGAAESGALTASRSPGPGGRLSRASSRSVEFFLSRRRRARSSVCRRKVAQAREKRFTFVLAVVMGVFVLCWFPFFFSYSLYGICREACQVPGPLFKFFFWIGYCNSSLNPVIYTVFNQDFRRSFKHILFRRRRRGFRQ
Voltage-gated potassium channel subunit beta-2 (Rattus norvegicus), sequence (P62483 whole entry, looked up): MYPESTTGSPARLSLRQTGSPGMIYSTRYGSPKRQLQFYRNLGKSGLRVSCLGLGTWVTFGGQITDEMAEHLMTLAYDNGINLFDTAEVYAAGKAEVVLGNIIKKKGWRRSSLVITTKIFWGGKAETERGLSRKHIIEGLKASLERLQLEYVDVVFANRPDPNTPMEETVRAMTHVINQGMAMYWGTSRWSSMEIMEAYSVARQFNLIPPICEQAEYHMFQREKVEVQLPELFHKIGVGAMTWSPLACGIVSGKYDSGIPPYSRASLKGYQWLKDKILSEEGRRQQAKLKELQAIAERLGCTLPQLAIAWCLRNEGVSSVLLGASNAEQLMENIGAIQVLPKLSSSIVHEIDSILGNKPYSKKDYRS
Dual specificity protein phosphatase 6 (Homo sapiens), sequence (Q16828 whole entry, looked up): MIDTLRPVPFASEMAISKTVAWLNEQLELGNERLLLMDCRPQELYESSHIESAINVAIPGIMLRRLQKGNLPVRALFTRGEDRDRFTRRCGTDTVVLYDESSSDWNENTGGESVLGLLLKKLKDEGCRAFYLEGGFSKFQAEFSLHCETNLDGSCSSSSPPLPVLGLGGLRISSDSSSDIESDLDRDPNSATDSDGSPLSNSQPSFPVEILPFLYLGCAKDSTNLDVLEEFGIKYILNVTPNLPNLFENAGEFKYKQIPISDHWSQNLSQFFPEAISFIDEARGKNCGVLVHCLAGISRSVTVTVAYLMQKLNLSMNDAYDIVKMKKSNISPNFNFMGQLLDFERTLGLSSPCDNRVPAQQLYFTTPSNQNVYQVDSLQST

| SMILES | cell count [1] | inhibition [1] | inhibition of aggregation [2] | nuclei count [2] [%] | inhibition [3] | nuclei count [3] [%] | z-score [4, 13] | z-score [4, 14] | z-score [4, 15] | inhibition [5] | fluorescence slope [6] | NADPH fluorescence slope [7] | slope [8] | outcome [9] | inhibition [10] | inhibition [11] | inhibition [12] |
| --- | --- | --- | --- | --- | --- | --- | --- | --- | --- | --- | --- | --- | --- | --- | --- | --- | --- |
| O=C(NC1(C(F)(F)F)C(=O)Nc2c1c(=O)[nH]c(=O)n2Cc1ccco1)C1CCCCC1 (stereo not given) | 463 | 4.1% (inactive) | -6.3% (inactive) | 116 | -64.3% (inactive) | 112 | -1.32 | 1.09 | 0.0354 | 3.5% (inactive) | -0.49 (inactive) | 1.3e-05 (inactive) | 0.00536 (inactive) | inactive | 30.9% (inactive) | 12.9% (inactive) | 19.7% (inactive) |
| CN(C)CCCN1c2ccccc2CCc2ccc(Cl)cc21 | 621 | -7.8% (inactive) | -25.6% (inactive) | 113 | -129% (inactive) | 124 | -0.576 | 1.08 | 1.97 | 7.39% (inactive) | -0.41 (inactive) | 3.7e-05 (inactive) | 0.00326 (inactive) | active; weak signal in gallbladder and intestine | 16.7% (inactive) and 70.6% (active) | 14.9% (inactive) | 13.5% (inactive) |
| CC(=O)OCC(=O)[C@@]12OC(C)(C)O[C@@H]1C[C@H]1[C@@H]3C[C@H](F)C4=CC(=O)C=C[C@]4(C)[C@@]3(F)[C@@H](O)C[C@@]12C | 518 | -0.9% (inactive) | 2% (inactive) | 53.2 | -73.2% (inactive) | 104 | -0.49 | -0.238 | -0.0296 | -2.46% (inactive) | -0.449 (inactive) | -7.8e-05 (inactive) | 0.00478 (inactive) | inactive | -12.6% (inactive) | 5.9% (inactive) | 40.3% (inactive) |
| Cn1c(=O)c2c(ncn2CCO)n(C)c1=O | 575 | 3.2% (inactive) | -12.9% (inactive) | 102 | -46.8% (inactive) | 114 | -1.46 | -1.4 | -0.23 | 1.38% (inactive) | -0.45 (inactive) | -4.4e-05 (inactive) | 0.00454 (inactive) | inactive | -9.91% (inactive) | 14.7% (inactive) | 34.5% (inactive) |
| CN1C2C=C3C(C#N)=C(N)C(C#N)(C#N)[C@@H](c4ccc(Cl)cc4)[C@@H]3C1CC2 (stereo not given in full) | 492 | -3.5% (inactive) | 11.7% (inactive) | 110 | -63.9% (inactive) | 120 | 1.1 | -0.782 | 0.349 | -2.47% (inactive) | -0.517 (inactive) | -1.7e-05 (inactive) | 0.00502 (inactive) | inactive | 11.6% (inactive) | 13.8% (inactive) | 29.9% (inactive) |
